Screening results deposited in PubChem BioAssay by National Center for Advancing Translational Sciences (NCATS).
Sampled rows, rich in hits. Any-hit rate of the full collection: about 6%.
DRD3 antagonist: qHTS of D3 Dopamine Receptor Antagonist: qHTS; D(3) dopamine receptor (Homo sapiens), P35462; D3R cells, DiscoveRx beta-arrestin luminescence, antagonist mode; active compounds read low; max response, negative = inhibition, %; 360,000 tested, 2.5% active; AID 652054, 2013; in the data active means max response below about -50%; inconclusive means no clear call, values can overlap the other calls; further: on the % scale 0 is the no-effect control and ±100 the full control effect
Target sequence (P35462 whole entry, looked up): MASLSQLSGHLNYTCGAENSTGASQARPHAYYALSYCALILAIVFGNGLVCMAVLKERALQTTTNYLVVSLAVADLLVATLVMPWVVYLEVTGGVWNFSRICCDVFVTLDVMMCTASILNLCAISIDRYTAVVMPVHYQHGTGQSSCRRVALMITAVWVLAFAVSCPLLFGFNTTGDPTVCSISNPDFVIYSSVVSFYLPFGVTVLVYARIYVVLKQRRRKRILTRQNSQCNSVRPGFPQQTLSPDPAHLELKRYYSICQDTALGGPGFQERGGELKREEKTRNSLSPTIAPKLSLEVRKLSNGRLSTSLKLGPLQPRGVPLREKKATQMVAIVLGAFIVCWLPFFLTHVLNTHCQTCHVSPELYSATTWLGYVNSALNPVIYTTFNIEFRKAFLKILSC
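Cells plated overnight at 1500 cells/well, then exposed to library compounds with dopamine controls for 90 minutes at 37 degrees C. DiscoveRx reagent added for 30–60 minutes at room temperature; luminescence read, quantitative HTS format.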
D1 antag: Antagonist of Human D 1 Dopamine Receptor: qHTS. D(1A) dopamine receptor (Homo sapiens), P21728. HEK293 TREx D1 cells, calcium flux, dopamine EC80; active compounds read low. activity change, negative = inhibition, % at 10 µM. 360,000 tested, 3.2% active. AID 504652, 2011; in the data active means activity change below about -30%; further: on the % scale 0 is the no-effect control and ±100 the full control effect
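Tetracycline-induced HEK293 T-REx cells with force-coupled D1 receptor were loaded with a no-wash calcium dye. Compound was added after a 10 s baseline and read kinetically for 180 s; EC80 dopamine was then added and calcium flux followed another 180 s.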
DRD3 agonist: qHTS of D3 Dopamine Receptor Agonist: qHTS; max activation, %; D(3) dopamine receptor (Homo sapiens), P35462; AID 652048, 2013; 410,000 tested, 0.58% active; D3R DiscoveRx beta-arrestin cells, luminescence, 90 min; in the data active means max activation above about 30%; further: 0% is about no effect
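Cells at 1500/well, incubated overnight, then treated with pinned compounds (dopamine as control) for 90 min at 37 degrees C. DiscoveRx reagent added for 30 - 60 minutes at room temperature; luminescence read.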
Chronic BCR inh: qHTS Assay to Find Inhibitors of Chronic Active B-Cell Receptor Signaling; ABC-DLBCL IkBa-CBG/CBR reporter, luminescence ratio, 4 h; Potency, µM (series often up to 46.1 µM), inactives show at the top dose activity change, negative = inhibition, usual class: inhibitors; 340,000 tested, 0.05% active; AID 493014, 2011; active means well fitted inhibition curve with a large enough effect in the signal ratio, with a control signal flat, not every such curve was filed as active; inconclusive means small, poorly fitted or top-dose-only effect, or effect the other way, or a change in a side signal; the % refers to the signal ratio;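 further: potency means the concentration at half of the fitted maximal effect; plate controls were basal doxycycline-induced cells for no effect and cells given 10 µM MG132 for full effect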
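Compounds up to 46 uM were incubated four hours with TMD8 cells whose green CBG68 luciferase is fused to IkappaBalpha; red CBR luminescence normalised the signal, and concentration-effect curves were fitted to fusion, red and ratio data.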
D1 PAM: Potentiators of Human D1 Dopamine Receptor: qHTS | 360,000 tested, 0.036% active | D(1A) dopamine receptor (Homo sapiens), P21728 | HEK293 TREx D1 cells, calcium flux, dopamine EC20 potentiation | potentiation, % at 10 µM; in the data active means potentiation above about 30%; further: 0% is about no effect
D1 agonist: Allosteric Agonists of the Human D1 Dopamine Receptor: qHTS; AID 504660, 2011; HEK293 T-REx D1 cells, calcium flux, agonist mode; 360,000 tested, 1% active; activation, % at 2 µM; D(1A) dopamine receptor (Homo sapiens), P21728; in the data active means activation above about 30%; further: 0% is about no effect
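Agonism was scored from calcium flux recorded over 180 s (1 read/s) after pintool compound addition, following a 10-cycle baseline. Cells were inducible force-coupled HEK293 TREx D1, plated overnight at 30 C and loaded with no-wash calcium dye.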
The depositor's hits bear a star; ? = inconclusive; / = no result given.

SMILES	DRD3 antagonist	D1 antag	DRD3 agonist	Chronic BCR inh	D1 PAM	D1 agonist
COc1ccccc1N1CCN(Cc2ccc(SC)cc2)CC1	-107*	-27	-20	0%	-6	3
C[C@@H]1NCCc2cc(O)c(O)cc21	-74*	-13	-75	-3%	-5	-1
CN1CC(C(=O)c2ccc(Cl)cc2)C(c2ccc(N(C)C)cc2)C1 (stereo not given)	-4	15	-8	?	-9	7
O=S(=O)(c1ccccc1)N1CCN(c2ccnc3cc(Cl)ccc23)CC1	-8	-41*	10	?	10	7
COc1ccc2nc(NC(=O)CCNS(=O)(=O)c3ccc4c(c3)oc(=O)n4C)sc2c1	-2	-9	-1	?	-4	2
Fc1ccc([C@@H]2CCNC[C@H]2COc2ccc3c(c2)OCO3)cc1	24	-37*	15	?	0	59*
Clc1ccc(Cl)cc1	/	/	-8	/	/	/
CCN1CCN(c2cc(N3CCCC3)c(F)cc2[N+](=O)[O-])CC1	-69*	-3	-38	?	-7	3
Oc1ccc([C@H]2CNCc3c2ccc(O)c3O)cc1O	/	/	10	/	/	/
Cc1ccsc1C(=O)C1CCCN(Cc2cnc(N)nc2)C1 (stereo not given)	-4	2	6	-4%	0	0
c1cc(C2N3CCCN2CC3)ccn1 (stereo not given)	14	-44*	1	?	9	3
Cc1cccc(CN2CCN(c3ccc(Cl)cc3)CC2)c1	-95*	-5	3	6%	-6	2
CC(C(=O)c1ccc2ccccc2c1)N1CCCCC1 (stereo not given)	-19	-2	-13	?	-2	1
COC(=O)C1=C(c2ccccc2OCc2ccccc2)C[C@@H]2CC[C@H]1N2C(=O)NC1CCN(Cc2ccccc2)CC1	-85*	-13	-71	?	0	2
COc1cc(OC)c(OC)cc1CNC(C)C(O)c1ccccc1 (stereo not given)	-67*	0	1	?	-1	3
COc1ccc(CN2CCCC(C(=O)c3ccccc3SC)C2)cc1O (stereo not given)	-61*	-2	-7	0%	-3	4
O=[N+]([O-])c1ccc(N2CCCCC2)c2ncccc12	-21	6	-3	?	2	3
COc1ccc(CN2CCCC(C(=O)c3ccc(Cl)cc3)C2)c(OC)c1 (stereo not given)	-60*	-35*	-11	0%	-1	11
Cc1ccsc1C(=O)C1CCCN(Cc2cnn(C(C)C)c2)C1 (stereo not given)	-73*	2	-11	5%	2	2
O=P(Nc1cccc(Cl)c1)(Oc1ccccc1)Oc1ccccc1	21	/	32*	?	2	0
Cc1ccc(C(=O)NCC(=O)NCC(=O)OCc2ccc(F)cc2)cc1	15	8	0	?	2	0
N#Cc1c(/N=C/C2C(=O)NC(=S)NC2=O)sc2c1CCCC2	3	3	32*	-1%	1	0
COc1cccc(CN2CCN(c3ccc(F)cc3)CC2)c1OC	?	/	-10	/	/	/
O=C(CSCc1ccccc1Cl)Nc1ccc2c(c1)OCCO2	-16	-36*	5	?	2	1
COc1cc2c(cc1O)[C@@H]1Cc3ccc(OC)c(O)c3CN1CC2	-100*	-90*	-89	?	-7	-1
C#CCN(C)[C@H](C)Cc1ccccc1	1	11	5	-10%	0	3
